Measured values from PubChem BioAssay (NCI).
The panel holds about 79,000 compounds, 15% with a hit somewhere; the sample as a whole holds those more often. Calls of active or inactive are those of the source. No stated cut-off is given here; in the data, active means growth inhibition above about 70%; inactive means the rest.

How the values were obtained:
[1] = NCI Yeast Anticancer Drug Screen. Data for the CLN2oe strain (AID 163);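 further: 0% = growth of vehicle-only control cultures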; settings: S. cerevisiae CLN2oe strain, hits give high values
Summary of the method: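 Inhibition relative to vehicle-treated yeast is reported. Cells: strain with genetic alteration in cell-cycle control, grown with compound.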

[2] = NCI Yeast Anticancer Drug Screen. Data for the cln2 rad14 strain (AID 165);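 further: 0% = growth equal to vehicle treated cultures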; settings: S. cerevisiae cln2 rad14 strain, hits give high values
Summary of the method: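 Each compound was tested on cln2 rad14 yeast. Inhibition of growth was calculated against vehicle-exposed controls.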

[3] = NCI Yeast Anticancer Drug Screen. Data for the bub3 strain (AID 167); settings: S. cerevisiae bub3 mutant strain, hits give high values
Summary of the method: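 Whole-cell yeast assay. The mutant strain was incubated with compounds, and growth inhibition was determined by comparison with vehicle-treated cells.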

[4] = NCI Yeast Anticancer Drug Screen. Data for the wt2 strain (AID 169);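 further: 0% = growth of vehicle-treated yeast cultures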; settings: S. cerevisiae wt2 strain growth inhibition, hits give high values
Summary of the method: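 Inhibition of yeast growth was determined after compound treatment, normalised to controls receiving only vehicle.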

[5] = NCI Yeast Anticancer Drug Screen. Data for the mlh1 strain (AID 171);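 further: 0% = growth of vehicle-treated control cultures of the same strain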; settings: S. cerevisiae mlh1 strain growth inhibition, hits give high values
Summary of the method: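 Vehicle-normalised growth inhibition of a repair- or checkpoint-altered yeast strain following compound treatment.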

[6] = NCI Yeast Anticancer Drug Screen. Data for the sgs1 strain (AID 173);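 further: 0% = growth of vehicle-only control cultures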; settings: S. cerevisiae sgs1 mutant, hits give high values
Summary of the method: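 Screen format: yeast with repair or checkpoint alterations, compound exposure, growth read relative to vehicle.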

[7] = NCI Yeast Anticancer Drug Screen. Data for the mlh1 rad18 strain (AID 175); settings: S. cerevisiae mlh1 rad18 strain growth inhibition, hits give high values
Summary of the method: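 Vehicle-treated cultures served as the reference for growth inhibition in a yeast strain carrying DNA damage repair alterations exposed to each compound.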

[8] = NCI Yeast Anticancer Drug Screen. Data for the rad18 strain (AID 177); settings: S. cerevisiae rad18 mutant growth inhibition, hits give high values
Summary of the method: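 Test articles were incubated with altered yeast defective in DNA damage repair. Results are given as inhibition of growth versus vehicle.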

[9] = at 5.0 µM (retest, dose inferred, filed as 0.5)
[10] = at 50.0 µM (retest, dose inferred, filed as 5.0)

Measured: growth inhibition

COc1cc2c(cc1[N+](=O)[O-])C(=O)C(Br)(Br)CCC2
inactive: [1]; at 1.2 µM 21% | [1]; at 3.7 µM 21% | [1]; at 11.0 µM 55% | [2]; [9] 25% | [3]; at 1.2 µM 9% | [3]; at 3.7 µM 36% | [3]; [9] 42% | [4]; at 1.2 µM 6% | [4]; at 3.7 µM 11% | [5]; at 1.2 µM 50% | [6]; at 1.2 µM 38% | [6]; at 3.7 µM 45% | [7]; [9] 18% | [8]; at 1.2 µM 33% | [8]; at 3.7 µM 64%
active: [1]; at 33.0 µM 98% | [1]; at 100.0 µM 93% | [2]; [10] 98% | [2]; at 50.0 µM 90% | [3]; at 11.0 µM 98% | [3]; at 33.0 µM 99% | [3]; [10] 99% | [3]; at 50.0 µM 90% | [3]; at 100.0 µM 92% | [4]; at 11.0 µM 90% | [4]; at 33.0 µM 99% | [4]; at 100.0 µM 95% | [5]; at 3.7 µM 73% | [5]; at 11.0 µM 100% | [5]; at 33.0 µM 99% | [5]; at 100.0 µM 97% | [6]; at 11.0 µM 83% | [6]; at 33.0 µM 99% | [6]; at 100.0 µM 97% | [7]; [10] 99% | [7]; at 50.0 µM 90.8% | [8]; at 11.0 µM 96% | [8]; at 33.0 µM 99% | [8]; at 100.0 µM 95%
